From PubChem BioAssay AID1645882 (National Center for Advancing Translational Sciences (NCATS), 2021) come the findings set out here.

Values joined by “and” are separate entries in the source; they are usually repeats but may differ in a detail not shown here. Identical values can stand only once. Hit rate of the full screen: of about 16,000 compounds, about 120 (0.75%) were called active. Not shown: some 4% with an inconclusive outcome. The list comes from a sample in which actives are over-represented; it also holds similar structures and randomly drawn compounds. Some structures have more than one record in an assay (separate samples or runs), and their calls can disagree. Unmarked numbers belong to inactive results. The call rests on the fitted dose curve; in most records, active means well fitted inhibition curve with a large enough effect; inconclusive means small, poorly fitted or top-dose-only effect; inactive means no such curve, though single readings can be large or run the other way.
Potency means the concentration at half of the fitted maximal effect.

The target of this experiment is Rap guanine nucleotide exchange factor 3 (Homo sapiens) (UniProt O95398). Nature of the experiment: Validation qHTS for antagonist of cAMP-regulated guanine nucleotide exchange factor 3 (EPAC1). Further: nearly all actives have a fitted effect of over 75% in size. The conditions noted are these: EPAC1 Rap1B-BODIPY-GDP exchange, fluorescence; series mostly up to 150 µM; activity change, negative = inhibition: at the top concentration. The method in brief: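 EPAC1 (100 nM) mixed with 250 nM RAP1B-BODIPY-GDP and 50 uM GDP; compounds in concentration series, 5 min at room temperature. Fluorescence (ex 480/em 540 nm) read every 5 min for 30 min; normalized to ATA control and DMSO.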
Sequence of Rap guanine nucleotide exchange factor 3 (Homo sapiens) (O95398 whole entry, looked up): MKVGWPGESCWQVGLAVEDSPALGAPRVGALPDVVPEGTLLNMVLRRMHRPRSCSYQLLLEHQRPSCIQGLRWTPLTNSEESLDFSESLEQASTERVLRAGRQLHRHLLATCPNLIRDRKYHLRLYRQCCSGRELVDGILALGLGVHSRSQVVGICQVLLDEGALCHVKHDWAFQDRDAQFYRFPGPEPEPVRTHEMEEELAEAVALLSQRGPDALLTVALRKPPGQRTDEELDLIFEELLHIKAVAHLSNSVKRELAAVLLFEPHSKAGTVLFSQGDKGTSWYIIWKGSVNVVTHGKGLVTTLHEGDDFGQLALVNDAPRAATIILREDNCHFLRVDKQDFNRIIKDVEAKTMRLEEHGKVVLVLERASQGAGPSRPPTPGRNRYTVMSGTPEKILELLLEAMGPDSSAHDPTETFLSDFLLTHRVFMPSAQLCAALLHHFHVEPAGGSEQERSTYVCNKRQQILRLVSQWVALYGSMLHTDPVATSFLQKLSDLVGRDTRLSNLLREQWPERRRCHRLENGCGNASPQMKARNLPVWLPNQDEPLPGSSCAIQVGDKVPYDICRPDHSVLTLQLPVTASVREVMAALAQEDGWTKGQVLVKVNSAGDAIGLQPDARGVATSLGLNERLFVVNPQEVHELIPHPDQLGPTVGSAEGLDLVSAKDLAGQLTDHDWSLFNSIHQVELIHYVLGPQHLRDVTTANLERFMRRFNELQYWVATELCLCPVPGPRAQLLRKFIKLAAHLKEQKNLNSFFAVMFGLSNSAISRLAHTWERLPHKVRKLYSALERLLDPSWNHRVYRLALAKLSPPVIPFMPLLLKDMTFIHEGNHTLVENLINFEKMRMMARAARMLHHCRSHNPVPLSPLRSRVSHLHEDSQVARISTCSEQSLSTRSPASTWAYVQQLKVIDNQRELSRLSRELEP
Background: qHTS replaces the single test concentration by a dilution series.
Turning to `COC(=O)C[C@H]1c2ccccc2S(=O)(=O)N1Cc1ccc(OC)cc1`, the “activity change, negative = inhibition” value was 8.68%.
The same measure, in the same setting: in the case of `C[C@]12C[C@H](O)CC(CO)(CO)C1[C@H](O)C[C@@]13CC4[C@@H](CC12)[C@@]4(C)C3` (stereo not given in full) it was 22.1%; in that of `CCCCC(CC)COC(=O)c1ccccc1O` (stereo not given), 24.3%.
Turning to `O=C(O)C1=CC(=C(c2ccc(O)c(C(=O)O)c2)c2ccc(O)c(C(=O)O)c2)C=CC1=O`, the Potency was 56.2 µM (active) and 1.58 µM (active).
Regarding `CCN(CC)CCOC[C@H]1O[C@@H](O)[C@H](OCCN(CC)CC)[C@@H](O)[C@@H]1O`, the “activity change, negative = inhibition” value is 17.7%.
Same read-out and setting: in the case of `Cc1cnc(-n2ncc(C(=O)NCC3COCCO3)c2C2CC2)nc1-c1cccs1` (stereo not given) it was 9.72%; in that of `CC(=O)CC/C=C(\C)CC/C=C(\C)CC/C=C(\C)CCC=C(C)C`, 24.4%.
On the same count and under the same terms, in the case of `N#Cc1cccc(NC(=O)N2CCC3(CC2)CCN(C(=O)c2cnccn2)CC3)c1` it was 12.3%.
The same measure, in the same setting: in the case of `COc1ccc(OC)c(-c2ccnc(-n3ncc(C(=O)N(C)CCc4ccccn4)c3C)n2)c1` it was 18.1%.
On to `Cc1c(C)c2c(c(C)c1O)CCC(C)(CCCC(C)CCCC(C)CCCC(C)C)O2` (stereo not given), for which the “activity change, negative = inhibition” value was -7.36%.
In the case of `Nc1nc2c(nc(Sc3ccc(Cl)cc3)n2C2OC(CO)C(O)C2O)c(=O)[nH]1` (stereo not given), the “activity change, negative = inhibition” value was 19.8%.
On the same count and under the same terms, with `OC1(c2cccnc2)CCN(Cc2ccc3c(c2)CN(Cc2cc4ccccc4s2)CCO3)CC1` the figure was -8.5%.
As to `CCCCC(CC)COS(=O)(=O)O` (stereo not given), the “activity change, negative = inhibition” value was -7.64%.
Turning to `O=C1CC[C@@H](CN(Cc2cccnc2)C2CCN(c3ccc(NC(=O)c4cnccn4)cc3)CC2)N1`, the “activity change, negative = inhibition” value was -4.84%.
On to `COCc1c(C(=O)NC2CCCCC2)cnn1-c1nccc(-c2cc(C)sc2C)n1`, for which the “activity change, negative = inhibition” value is -11.3%.
The same measure, in the same setting: with `COc1ccc(N2C(=O)[C@@H]3C[C@H]2CN3Cc2cccn2-c2ccc(Cl)cn2)c(C)c1` the figure was 12.9%.
Still for that read-out and setting: with `O=C(NCC1CCC2(CCN(Cc3c[nH]c4ccccc34)CC2)O1)C1CCOCC1` (stereo not given) the figure was 2.25%; with `C[C@H](CC[C@@H]1OC1(C)C)C1CC[C@H]2[C@@H]3CC=C4C[C@@H](O)CC[C@]4(C)[C@H]3CC[C@]12C` (stereo not given in full), 14.3%; with `COc1ccc(-c2nc3cnc(N4CCN(C)CC4)nc3n(-c3ccc(OC)cc3)c2=O)cc1`, 19%.
Still for that read-out and setting: with `O=C(O)c1cc(N=Nc2ccc(O)c(C(=O)O)c2)ccc1O` the figure was 5.06%.
Consider `O=C(c1cccc(F)c1)N1CCC[C@@]2(CCN(Cc3ccncc3)C2)C1`, for which the “activity change, negative = inhibition” value was 11.1%.
For `O=C(Cn1cccn1)N1CCOc2c(cc(-c3ncc(C(F)(F)F)cc3Cl)cc2OCC2CCCO2)C1` (stereo not given), the “activity change, negative = inhibition” value is 24.5%.
The same measure, in the same setting: with `Cc1c(C(=O)N(C)CC2CCCN(C)C2)cnn1-c1nccc(-c2ccco2)n1` (stereo not given) the figure was 10.4%; with `COc1cc(O)c(C(=O)c2ccccc2)cc1S(=O)(=O)O`, 21.5%.
For `c1ccc(Cc2nnc3n2CCN(Cc2cnc(-c4ccccc4)s2)CC3)cc1`, the “activity change, negative = inhibition” value was 20.3%.
Take `COc1cccc(Cn2c(=O)c(-c3cc(F)cc(F)c3)nc3cncnc32)c1`: the “activity change, negative = inhibition” value is 0.958%.
Turning to `CCOC(=O)/C=C/c1ccc2c(c1)S(=O)(=O)N(C1CCCC1)[C@H]2CC(=O)OCC`, the “activity change, negative = inhibition” value is -27.3%.
For the compound `COc1ccc(-c2nc3cnc(Nc4ccccc4)nc3n(Cc3cccs3)c2=O)cc1`, the “activity change, negative = inhibition” value is -3.69%.
The same measure, in the same setting: in the case of `Nc1ncnc2c1nc(Br)n2C1CC(O)C(CO)O1` (stereo not given) it was 22.2%.
For `CC(=O)OC1CCC2(C)C3=C(CCC2C1(C)C)[C@@]1(C)CCC(C(C)CCC=C(C)C)[C@@]1(C)CC3` (stereo not given in full), the Potency result is “inactive”.
On to `COc1ccc(-c2nc3cnc(Nc4cccc(OC)c4)nc3n(Cc3cccs3)c2=O)cc1`, for which the Potency is 100 µM (active).
Consider `COC(=O)c1c(OCCN2CCCCC2)cc(=O)n2c1CCN(Cc1cccc3nccnc13)CC2`, for which the “activity change, negative = inhibition” value was -0.569%.
Turning to `COc1ccc(-c2nc3cc(C)ccc3cc2CN(C(=O)c2ccc(C)s2)C2CC2)cc1OC`, the “activity change, negative = inhibition” value was 4.33%.
As to `CC(=O)N[C@@H](CSC/C=C(\C)CC/C=C(\C)CC/C=C(\C)CCC=C(C)C)C(=O)O`, the Potency is 56.2 µM (active) and the activity change, negative = inhibition was 32.8% [at 15.3 µM].
As for `CO[C@H]1C=CO[C@@]2(C)Oc3c(C)c(O)c4c(O)c(c(/C=N/N5CCN(C)CC5)c(O)c4c3C2=O)NC(=O)/C(C)=C\C=C[C@H](C)[C@H](O)[C@@H](C)[C@@H](O)[C@@H](C)[C@H](OC(C)=O)[C@@H]1C`, the Potency was 89.1 µM (active).
As to `NC1=NC2C(N=C(Br)N2[C@@H]2O[C@H]3COP(=O)(O)O[C@@H]3[C@@H]2O)C(=O)N1` (stereo not given in full), the “activity change, negative = inhibition” value is -7.02% [at 201 µM].
On to `Cc1cc(N)c2cc(NC(=O)Nc3ccc4nc(C)cc(N)c4c3)ccc2n1`, for which the Potency was 28.2 µM (active).
Take `CCCCCCCCCCCCC[N+](C)(C)Cc1ccccc1`: the “activity change, negative = inhibition” value was 0.354%.
Take `Cc1ncc2c(c1CNC(=O)c1ccsc1)CCN(C(=O)c1c(F)cccc1Cl)C2`: the “activity change, negative = inhibition” value was 8.26%.
Take `Clc1ccc2ncnc(NCc3ccc4c(c3)OCO4)c2c1`: the “activity change, negative = inhibition” value was 14.1% [at 201 µM].
Same read-out and setting: with `C[C@@H]1C(=O)CC2C(C)(C)CCC[C@]2(C)[C@@]1(O)CCc1ccoc1` (stereo not given in full) the figure was -5.75%.
As for `NC(Cc1ccc(O)c(O)c1)C(=O)O` (stereo not given), the Potency is 50.1 µM (active).
Turning to `CN(CCOc1ccc(CC2SC(=O)NC2=O)cc1)c1ccccn1` (stereo not given), the “activity change, negative = inhibition” value was 16.9%.
With `O=C(Nc1cccc(F)c1)N1CC[C@@]2(CCCN(C(=O)c3ccco3)C2)C1`, the “activity change, negative = inhibition” value is 21%.
